Results on 16 compounds are retold here after PubChem BioAssay (NCI).

Common to all, as to test: NCI-60 one-dose screen, 48 h (100 = growth as untreated, 0 = no growth, -100 = all killed)
Common to all, as to details: 10 µM unless noted

For assay [1], the system named is SR leukemia.
Assay [2] has as its system RPMI-8226 leukemia.
Assay [3] relates to OVCAR-8 ovarian.
Assay [4] relates to OVCAR-5 ovarian.
The test system of assay [5] is OVCAR-4 ovarian.
Assay [6] deals with SK-OV-3 ovarian.
Assay [7] has as its system IGROV1 ovarian.
Assay [8] concerns OVCAR-3 ovarian.
The test system of assay [9] is HS 578T breast.
Assay [10] has as its system NCI/ADR-RES ovarian.
Assay [11] concerns T-47D breast.
In assay [12] the test system is BT-549 breast.
Assay [13] deals with MDA-MB-435 melanoma.
Assay [14] relates to SW-620 colon.
For assay [15], the system named is MCF7 breast.
In assay [16] the test system is HCT-116 colon.
Assay [17] relates to KM12 colon.
Assay [18] has as its system HCC-2998 colon.

About 83,000 compounds went through this panel and 20% of them were active in at least one assay; those are over-represented in the sample as a whole.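 The endpoint reported here, percent growth, reads 100 for growth as untreated, 0 for no net growth and -100 for all cells dead.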 Unmarked numbers belong to inactive results. Activity calls are given as the source filed them. How the source made its calls: active means growth percent below 10; inactive means the rest.

Consider `OC(c1ccccc1)(c1ccccc1)c1ccccc1-c1ccccc1`, for which the growth in [1] was 95.2%; in assay [2] it was 82.9%; in assay [3], 96.7%; in assay [4], 94.7%; in [5], 80.4%; in assay [6] it was 86.6%. Besides, the growth is 91.2% in assay [7]; 101% in assay [8]; 94.2% in assay [9]; 85.5% in [10]; 69.8% in assay [11]; 104% in assay [12]. The growth was 108% in assay [13]; 82.4% in assay [14]; 83.5% in assay [15]; 72.1% in [16]; 93.6% in assay [17].

`Cn1ccnc1C(=O)/C=C/c1ccc(C(=O)Nc2ccc(F)cc2)cc1`: the growth in assay [1] is 2.09% (active); in assay [2], -17.1% (active); in [3] it was 18.3%; in assay [4] it was 21.4%; in [5], 28.5%; in [6] it was 59.1%. In addition, the growth in [7] is 7.02% (active); in assay [8], 10.8%; in assay [9] it was 40.9%; in assay [10] it was 11.2%; in assay [11], 23.4%; in assay [12] it was -14.9% (active). Besides, the growth in assay [13] was 18.3%; in assay [14], 4.13% (active); in [15], 19%; in assay [16], -81.5% (active); in [17], 3.4% (active).

On to `Cc1cccc(-n2c(C)nc3ccc(N4CCCNC4=O)cc3c2=O)c1`, for which the growth in [1] is 98%; in [2] it was 104%; in assay [3], 99.5%; in assay [4] it was 112%; in assay [5], 99.3%; in assay [6], 114%. Further, the growth in [7] was 111%; in [8], 107%; in assay [9] it was 111%; in [10], 103%; in assay [11], 103%; in assay [12], 108%. In addition, the growth in [13] was 104%; in assay [14], 104%; in assay [15], 97.8%; in assay [16] it was 102%; in assay [17], 111%.

Regarding `Brc1ccc(-c2cnc3nonc3n2)cc1`, the growth in assay [1] is 19.9%; in assay [2], 31.1%; in assay [3] it was 80.5%; in assay [4], 122%; in assay [5] it was 42.7%; in assay [6], 110%. The growth in [7] was 81.1%; in assay [8], 9.13% (active); in assay [9] it was 87.3%; in [10], 79.7%; in assay [11] it was 69.7%; in [12], 115%. Also, the growth in assay [13] was 3.37% (active); in assay [14] it was 77.6%; in [15] it was 28.2%; in assay [16], 60%; in assay [17], 78.2%.

Regarding `COc1cc(C2C3=C(COC3=O)N(CCO)c3cc4c(cc32)OCCO4)cc(OC)c1OC` (stereo unspecified), the growth in assay [1] is 1.09% (active); in assay [2], 21.9%; in assay [3], 6.75% (active); in [4] it was 41.5%; in assay [5], 24.9%; in assay [6], 5.64% (active). Also, the growth in [7] was 4.17% (active); in assay [8] it was -55.6% (active); in assay [9], -4.92% (active); in assay [10], 48.2%; in assay [11], 67.2%; in assay [12], -4.33% (active). Besides, the growth in assay [13] was -32.8% (active); in [14] it was 11.9%; in assay [15], 11.2%; in assay [16], 0.547% (active); in [17], -28.6% (active).

Regarding `O=C1/C(=C/c2ccc(C(F)(F)F)cc2)COc2ccc(O)c(O)c21`, the growth in [1] is 3.77% (active); in [2] it was -13.8% (active); in assay [3], 9.3% (active); in [4], -34.1% (active); in [5] it was 24.8%; in [6], 81.6%. Also, the growth in assay [7] was -49.6% (active); in [8] it was -84.6% (active); in assay [9], 10.4%; in assay [10] it was -11.6% (active); in [11], -36.8% (active); in assay [12], 10.9%. The growth in assay [13] is -5.38% (active); in assay [14] it was -46% (active); in [15], 4.91% (active); in assay [16], -35.5% (active); in assay [17], -31.3% (active).

On to `COc1ccc(C2=Nc3c(N)ncnc3NC(c3cccc(Nc4ccnc5cc(C(F)(F)F)ccc45)c3)C2)cc1` (stereo unspecified), for which the growth was 5.09% (active) in [1]; 11.8% in assay [2]; 67.9% in assay [3]; 92.3% in assay [4]; 67.2% in [5]; 69.3% in [6]. In addition, the growth in assay [7] is 66.4%; in assay [8] it was 78.2%; in [9], 55.3%; in assay [10] it was 65.3%; in assay [11] it was 62%; in [12], 80.7%. Also, the growth in assay [13] was 19.1%; in assay [14], 62.3%; in assay [15], 30.1%; in [16], 40%; in assay [17] it was 47.1%.

In the case of `COC(=O)c1c2c(c(C)[n+]([O-])c1C)C(=O)C=CC2=O`, the growth is 20.2% in assay [1]; -24.8% (active) in assay [2]; -6.72% (active) in assay [3]; -61.1% (active) in [4]; -16.6% (active) in [5]; 90.3% in assay [6]. For the same compound, the growth was -38.2% (active) in assay [7]; -8.77% (active) in assay [8]; 0.0938% (active) in [9]; -19.8% (active) in assay [10]; -12.6% (active) in [11]; -90.3% (active) in [12]. For the same compound, the growth was -61.4% (active) in assay [13]; -19.5% (active) in assay [14]; -59.4% (active) in assay [15]; -14% (active) in [16]; 4.57% (active) in assay [17].

Consider `CN1CCN(CCCOc2ccc3ncnc(Nc4ccc(Oc5cccc(F)c5)c(Cl)c4)c3c2)CC1`, for which the growth is 1.08% (active) in assay [1]; -30.1% (active) in assay [2]; 31.6% in [3]; 25.4% in [4]; 3.58% (active) in assay [5]; 8.4% (active) in [6]. Also, the growth is -5.39% (active) in [7]; 0.254% (active) in assay [8]; 42.3% in assay [9]; 41.9% in assay [10]; 20.8% in assay [11]; 90.4% in assay [12]. Moreover, the growth was -84.8% (active) in assay [13]; -71.9% (active) in [14]; 3.01% (active) in assay [15]; -63.6% (active) in assay [16]; -40% (active) in assay [18]; 6.17% (active) in [17].

With `O=C(CBr)CN1C(=O)c2ccccc2C1=O`, the growth was 98.9% in assay [1]; 112% in [2]; 103% in assay [3]; 97.4% in assay [4]; 103% in assay [5]; 99.7% in assay [6]. Besides, the growth in assay [7] was 103%; in assay [8], 102%; in assay [9], 105%; in assay [10], 105%; in assay [11] it was 93.9%; in assay [12], 111%. The growth in [13] was 103%; in assay [14], 109%; in [15] it was 97.7%; in [16] it was 102%; in assay [17] it was 97.6%.

For the compound `CCCCc1oc2ccccc2c1C(=O)c1ccc(O)cc1`, the growth in assay [1] was 31%; in assay [2] it was 42.5%; in assay [3], 82.2%; in assay [4], 84.3%; in assay [5] it was 68.2%; in assay [6] it was 94.4%. For the same compound, the growth in [7] is 79.6%; in assay [8], 94.3%; in [9], 83.2%; in assay [10], 76.1%; in assay [11], 75.3%; in assay [12] it was 70.1%. Moreover, the growth in assay [13] is 52.2%; in [14], 99.8%; in assay [15] it was 104%; in [16], 83.2%; in [18], 460%; in assay [17] it was 76.4%.

Consider `Cn1ncc2ccc(-c3nc(-c4ccccc4)[nH]c3-c3n[nH]c(=O)n3C3CC3)cc21`, for which the growth in assay [1] is 82.9%; in assay [2], 94%; in assay [3] it was 99%; in [4], 98%; in assay [5], 93.6%; in assay [6] it was 94.5%. Moreover, the growth in [7] is 111%; in assay [8], 107%; in [9], 100%; in assay [10] it was 107%; in assay [11] it was 82.7%; in assay [12], 106%. For the same compound, the growth in assay [13] was 100%; in assay [14] it was 100%; in assay [15], 90.2%; in assay [16] it was 86.3%; in assay [18], 103%; in assay [17], 99.2%.

Regarding `Nc1n[nH]c2ccc([C@@H]3Nc4cc5[nH]ncc5cc4[C@H]4C5CCC(C5)[C@@H]34)cc12` (stereo partly specified), the growth in assay [1] was 20%; in assay [2], 5.15% (active); in assay [3], 29.7%; in assay [4] it was 31.2%; in assay [5] it was 43.3%; in assay [6] it was 52.8%. For the same compound, the growth is 22.7% in [7]; -27.6% (active) in [8]; 32% in [9]; 21.6% in assay [10]; 51.9% in assay [11]; 11.3% in assay [12]. For the same compound, the growth in [13] is -41.2% (active); in [14] it was 21.6%; in assay [15], 12.3%; in assay [16], 8.92% (active); in assay [17], 15.6%.

As for `C[C@@H](CO)[C@@H]1CC[C@]2(C(=O)N3CCN(C)CC3)CC[C@]3(C)[C@H](CC[C@@H]4[C@@]5(C)CC[C@H](O)C(C)(C)[C@@H]5CC[C@]43C)[C@@H]12`, the growth is -12.4% (active) in [1]; 38.2% in [2]; 80.3% in [3]; 101% in assay [4]; 78.3% in assay [5]; 108% in [6]. Also, the growth is 74% in assay [7]; 87.7% in assay [8]; 85.2% in assay [9]; 84.5% in assay [10]; 76.7% in [11]; 75.8% in assay [12]. The growth in assay [13] is 75.8%; in assay [14], 51.5%; in [15] it was 42.1%; in [16] it was 16.7%; in [17] it was 86%.

Consider `c1ccc(CNc2ccc3nc(CCC4CCCCC4)[nH]c3c2)cc1`, for which the growth in assay [1] is 80.8%; in [2], 47.9%; in assay [3] it was 72.3%; in assay [4], 63.4%; in assay [5], 47.5%; in assay [6], 86.8%. The growth in assay [7] is 53.5%; in [8], 63.9%; in assay [9], 80.9%; in [10] it was 61.8%; in [11], 33.9%; in assay [12] it was 72.2%. The growth is 81.6% in [13]; 62% in assay [15]; 54.6% in [16]; 45.8% in assay [18]; 66.7% in assay [17].

For the compound `O=C(CSc1nnc2sc(Nc3cccc(Cl)c3)nn12)c1ccc(F)cc1`, the growth in [1] was 90.9%; in [2] it was 94.9%; in assay [3], 102%; in assay [4], 95.1%; in assay [5] it was 101%; in [6] it was 82.1%. The growth in assay [7] is 101%; in [8], 106%; in assay [9], 97.4%; in assay [10] it was 96.4%; in [11], 76.4%; in assay [12], 97.8%. The growth is 100% in [13]; 99% in assay [14]; 90.4% in [15]; 85.8% in assay [16]; 103% in assay [18]; 95.8% in [17].
